The values that follow come from paper PMC11062922 (Nature Chemical Biology, 2023).

Common to all, as to set-up: species or system human, MV4-11 + K-562 + COLO205 + SK-N-BE2 + OVCAR-8
One test has as its system ABCD3. Particulars: read-out: apparent Kd; compound concentrations: 100 nM and 1000 nM (sheet 'Samples'), CATDS: 4.0800331971119997E-3; n = 1.
For the next test, the system named is ACOX3. Particulars: read-out: apparent Kd; compound concentrations: 100 nM and 1000 nM (sheet 'Samples'), CATDS: 4.2441767473343E-3; n = 1.
The test system of a further test is GRAMD1A. Particulars: read-out: apparent Kd; compound concentrations: 100 nM and 1000 nM (sheet 'Samples'), CATDS: 3.9512769472384501E-3; n = 1.
Another test deals with MAP3K3. Particulars: read-out: apparent Kd; compound concentrations: 100 nM and 1000 nM (sheet 'Samples'), CATDS: 4.1000911479265297E-3; n = 1.
The next test relates to SLC25A5. Particulars: read-out: apparent Kd; compound concentrations: 100 nM and 1000 nM (sheet 'Samples'), CATDS: 3.4931763386449499E-3; n = 1.
A further test concerns ACLY. Particulars: read-out: apparent Kd; compound concentrations: 100 nM and 1000 nM (sheet 'Samples'), CATDS: 2.7002269039485799E-2; n = 1.
For a further test, the system named is GARS. Particulars: read-out: apparent Kd; compound concentrations: 100 nM and 1000 nM (sheet 'Samples'), CATDS: 2.4594129373340799E-2; n = 1.
In the next test the test system is PFKP. Particulars: read-out: apparent Kd; compound concentrations: 100 nM and 1000 nM (sheet 'Samples'), CATDS: 2.5253779658022699E-2; n = 1.
A further test concerns SNRNP200. Particulars: read-out: apparent Kd; compound concentrations: 100 nM and 1000 nM (sheet 'Samples'), CATDS: 1.8625825044313801E-2; n = 1.
The test system of a further test is ACVRL1. Particulars: read-out: apparent Kd; compound concentrations: 100 nM and 1000 nM (sheet 'Samples'), CATDS: 0.20940846784164599; n = 1.
The next test relates to CLK3. Particulars: read-out: apparent Kd; compound concentrations: 100 nM and 1000 nM (sheet 'Samples'), CATDS: 3.87460825135853E-2; n = 1.
The test system of a further test is TTN. Particulars: read-out: apparent Kd; compound concentrations: 100 nM and 1000 nM (sheet 'Samples'), CATDS: 1.2755516587496201E-2; n = 1.
In the next test the test system is SMG1. Particulars: read-out: apparent Kd; compound concentrations:100 nM and 1000 nM (sheet 'Samples'); n = 1.
In the next test the test system is FN3KRP. Particulars: read-out: apparent Kd; compound concentrations: 100 nM and 1000 nM (sheet 'Samples'), CATDS: 2.5837856545343801E-2; n = 1.
The subject of another test is AGPS. Particulars: read-out: apparent Kd; compound concentrations: 100 nM and 1000 nM (sheet 'Samples'), CATDS: 9.2169061942303496E-2; n = 1.
The subject of another test is PSMC3. Particulars: read-out: apparent Kd; compound concentrations: 100 nM and 1000 nM (sheet 'Samples'), CATDS: 3.1956932095177297E-2; n = 1.
In a further test the test system is RAB14. Particulars: read-out: apparent Kd; compound concentrations: 100 nM and 1000 nM (sheet 'Samples'), CATDS: 3.92328124697153E-2; n = 1.
Another test relates to MAP4K4. Particulars: read-out: apparent Kd; compound concentrations: 100 nM and 1000 nM (sheet 'Samples'), CATDS: 1.6227318274317299E-2; n = 1.
Another test deals with SLC25A6;SLC25A4. Particulars: read-out: apparent Kd; compound concentrations: 100 nM and 1000 nM (sheet 'Samples'), CATDS: 2.6658773348472799E-2; n = 1.
In the next test the test system is SMC2. Particulars: read-out: apparent Kd; compound concentrations: 100 nM and 1000 nM (sheet 'Samples'), CATDS: 2.55109529885677E-2; n = 1.

With `Cn1ncc2c(N)ncnc21` [SKF-18267], the potency estimated from few doses with ABCD3 is 1270 nM; in the test with ACOX3, 1160 nM; in the test on GRAMD1A, 1380 nM; with MAP3K3 it was 1260 nM; with SLC25A5 it was 1950 nM. Consider `Cl.Cl.NC(CNC(=O)c1cc(Br)c(-c2ccnc3[nH]ccc23)s1)c1ccccc1.NC(CNC(=O)c1cc(Br)c(-c2ccnc3[nH]ccc23)s1)c1ccccc1` (centres unmarked) [GSK1322949A], for which the results for the potency estimated from few doses in the test with ACLY, in the test with GARS and in the test on PFKP were 1570 nM, 2030 nM and 1880 nM, respectively. As for `COc1cc(Nc2nccc(-c3cnn4ncccc34)n2)cc(OC)c1` [GW801372X], the potency estimated from few doses with SNRNP200 was 1540 nM. For `FC(F)(F)c1ccc(-c2ncn(CCCN3CCOCC3)c2-c2ccncc2)cc1` [SB-217780], the potency estimated from few doses in the test with ACVRL1 was 1630 nM. Take `NCC(NC(=O)c1cc(-c2cn[nH]c2)c(-c2ccnc3[nH]ccc23)s1)c1ccccc1.NCC(NC(=O)c1cc(-c2cn[nH]c2)c(-c2ccnc3[nH]ccc23)s1)c1ccccc1.O=C(O)C(F)(F)F.O=C(O)C(F)(F)F` (centres unmarked) [GSK1325775A]: in the test on CLK3, the potency estimated from few doses is 907 nM. `CCn1c(-c2cccnc2O)nc2cnccc21` [SB-736715]: the potency estimated from few doses in the test with TTN was 1870 nM.

On to `CC(=O)N[C@@H](Cc1ccc(OP(=O)(O)O)cc1)C(=O)N[C@H]1CCC(=O)N2CCC[C@@H](C(=O)NCc3ccc(Cl)cc3)N2C1=O` [RO0325308-000], for which, in the test on SMG1, the potency estimated from few doses is 121 nM. As for `CCN(CC)Cc1ccc(Nc2nccc(-c3cnn4ncccc34)n2)cc1` [GW780056X], in the test with FN3KRP, the potency estimated from few doses is 618 nM.

As for `COc1ccc(-c2cc3c(N)ncnc3o2)cc1` [GW642138X], the potency estimated from few doses with AGPS is 2180 nM. With `Cn1cc(C2=C(c3ccc(OC[C@@H](O)CO)cc3)C(=O)NC2=O)c2ccccc21` [RO3208546-000], in the test on PSMC3, the potency estimated from few doses was 2090 nM. With `COc1ccc(Nc2nccc(NCCNC(=O)Nc3cc(C)ccc3C)n2)cc1` [GSK1379899A], the potency estimated from few doses in the test on RAB14 was 2280 nM. For `NS(=O)(=O)c1ccc(NC=C2C(=O)Nc3ccc4ncsc4c32)cc1` [GW589933X], in the test on MAP4K4, the potency estimated from few doses was 2140 nM.

In the case of `CCC(CC)(CC)n1cnc2c(N)ncnc21` [SKF-97620], the potency estimated from few doses in the test with SLC25A6;SLC25A4 is 1430 nM; in the test with SMC2, 1640 nM.
